8 molecules from PubChem BioAssay (Tox21) can be followed below.

Values without a mark were called inactive. Results filed as inconclusive are left out. Activity calls are given as the source filed them. Unless noted, the call rests on the fitted dose curve; in most records, active means well fitted curve in the direction sought with a large enough effect in the repeat runs; inconclusive means weak or mixed curves; inactive means no such curve, though single readings can be large; an effect the other way counts as inactive or inconclusive.

Test [1] in a line: qHTS assay to identify small molecule agonists of H2AX (AID 1224845; active means well fitted activation curve with a large enough effect in the signal ratio in the repeat runs, not every such curve was filed as active; the % refers to the signal ratio; further: on the % scale 0 is the no-effect control and ±100 the full control effect). An outline of the steps: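 Wild-type CHO-K1 cells plated overnight, then exposed 3 hr at 37C to compounds at 15 concentrations (0.76% DMSO). Lysed, then HTRF anti-pH2AX(S139)-cryptate/anti-H2AX-d2 detection after 24 hr at room temperature; emissions 665 and 620 nm.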
A general note: qHTS replaces the single test concentration by a dilution series.

Test [2] is described as follows: qHTS assay to identify small molecule agonists of the hypoxia (HIF-1) signaling pathway (AID 1224846; active means well fitted activation curve with a large enough effect in the signal ratio in the repeat runs, not every such curve was filed as active; the % refers to the signal ratio; further: on the % scale 0 is the no-effect control and ±100 the full control effect). Summed up: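 Cell line: CellSensor HRE-bla ME-180; 2,000 cells/well; 0.5% dialyzed FBS; 5 h preincubation; DMSO compound pin transfer; 17 h, 37C, 5% CO2; CCF4-AM added; bla FRET signal scored for activation.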
Test [3] in a line: qHTS assay to identify small molecule agonists of H2AX - cell viability counter screen (AID 1224847; calls by dose curve; further: top concentration of the series differs between compounds; on the % scale 0 is the no-effect control and ±100 the full control effect; nearly all actives have a fitted effect of over 30% in size). An outline of the steps: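 Compounds tested at 15 concentrations were incubated 3 hr at 37C with wild-type CHO-K1 cells; cellular ATP-based luminescence (CellTiter-Glo) indicated viability.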
The nature of test [4]: qHTS RealTime-Glo MT Cell Viability Assay in HepG2 cells - 24 hour (AID 1224867). Further: on the % scale 0 is the no-effect control and ±100 the full control effect; nearly all actives have a fitted effect of over 50% in size. Summed up:
(§1)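 Cells + NanoLuc/prosubstrate dispensed (600 cells/well) → 5 h at 37 C/5% CO2 → compounds in DMSO transferred → 40 h incubation at 37 C, luminescence read at 0, 8, 16, 24, 32, 40 h.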

Test [5] in a line: qHTS RealTime-Glo MT Cell Viability Assay in HEK293 cells - 32 hour (AID 1224868). Further: nearly all actives have a fitted effect of over 50% in size. Further: potency means the concentration at half of the fitted maximal effect. An outline of the steps:
(§2)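 Tox21 10K qHTS, HEK293, 600 cells/well, RealTime-Glo reagent co-dispensed with cells; 5 h preincubation, compound by pintool, 37 C, luminescence at 0–40 h.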

A short description of test [6]: A CellTox Green Cytotoxicity Assay to monitor cytotoxicity in HEK293 cells - 0 hour (AID 1224869). Further: on the % scale 0 is the no-effect control and ±100 the full control effect; nearly all actives have a fitted effect of over 50% in size. An outline of the steps:
(§3)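 Nonlytic real-time cytotoxicity: HEK293 + CellTox Green reagent plated, 5 h preincubation, pintool compound addition (23 nL in DMSO), 37 C for 40 h, fluorescence measured at successive time points.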

Test [7] in a line: qHTS RealTime-Glo MT Cell Viability Assay in HepG2 cells - 40 hour (AID 1224870). Further: on the % scale 0 is the no-effect control and ±100 the full control effect; nearly all actives have a fitted effect of over 50% in size. Summed up: (§4)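 HepG2 cells mixed with RealTime-Glo MT reagents (NanoLuc plus cell-permeant prosubstrate) were seeded at 600 cells/well, incubated 5 h at 37 C/5% CO2, then pinned with compounds in DMSO; nonlytic luminescence tracked viability during 40 h treatment.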
Test [8] can be described thus: qHTS RealTime-Glo MT Cell Viability Assay in HEK293 cells - 16 hour (AID 1224872). Further: nearly all actives have a fitted effect of over 50% in size. Further: potency means the concentration at half of the fitted maximal effect. An outline of the steps:
as §2

Test [9] can be described thus: qHTS RealTime-Glo MT Cell Viability Assay in HepG2 cells - 8 hour (AID 1224873). Further: on the % scale 0 is the no-effect control and ±100 the full control effect; nearly all actives have a fitted effect of over 55% in size. Summed up:
as §4

Test [10] can be described thus: qHTS RealTime-Glo MT Cell Viability Assay in HEK293 cells - 40 hour (AID 1224874). Further: nearly all actives have a fitted effect of over 50% in size. Further: potency means the concentration at half of the fitted maximal effect. On max response: on the % scale 0 is the no-effect control and ±100 the full control effect. The settings on record: RealTime-Glo luminescence; max response: hits give low values. Summed up:
(§5)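 Cells were seeded together with NanoLuc luciferase and a prosubstrate that viable cells reduce to a luciferase substrate. After a 5 h incubation at 37 C/5% CO2, compounds were added and luminescence was measured repeatedly during 40 h of treatment.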

Test [11] can be described thus: A CellTox Green Cytotoxicity Assay to monitor cytotoxicity in HEK293 cells - 24 hour (AID 1224875). Further: on the % scale 0 is the no-effect control and ±100 the full control effect; nearly all actives have a fitted effect of over 45% in size. An outline of the steps: as §3
Test [12] is described as follows: A CellTox Green Cytotoxicity Assay to monitor cytotoxicity in HepG2 cells - 16 hour (AID 1224876). Further: on the % scale 0 is the no-effect control and ±100 the full control effect; nearly all actives have a fitted effect of over 45% in size. An outline of the steps: (§6)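 Read-out is fluorescence of a cyanine dye excluded from live cells that stains DNA of dead HepG2 cells, with signal proportional to cytotoxicity. Plates were read at 0, 8, 16, 24, 32 and 40 h after compound addition.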
Test [13] is described as follows: qHTS RealTime-Glo MT Cell Viability Assay in HepG2 cells - 32 hour (AID 1224877). Further: on the % scale 0 is the no-effect control and ±100 the full control effect; nearly all actives have a fitted effect of over 55% in size. An outline of the steps:
as §1

A short description of test [14]: A CellTox Green Cytotoxicity Assay to monitor cytotoxicity in HepG2 cells - 24 hour (AID 1224878). Further: on the % scale 0 is the no-effect control and ±100 the full control effect; nearly all actives have a fitted effect of over 45% in size. Summed up:
as §6

Test [15] is described as follows: A CellTox Green Cytotoxicity Assay to monitor cytotoxicity in HepG2 cells - 40 hour (AID 1224879). Further: nearly all actives have a fitted effect of over 40% in size. Further: potency means the concentration at half of the fitted maximal effect. An outline of the steps: as §6
Test [16] is described as follows: qHTS RealTime-Glo MT Cell Viability Assay in HEK293 cells - 0 hour (AID 1224880). Further: nearly all actives have a fitted effect of over 45% in size. Further: potency means the concentration at half of the fitted maximal effect. An outline of the steps:
as §5

Test [17] in a line: A CellTox Green Cytotoxicity Assay to monitor cytotoxicity in HEK293 cells - 32 hour (AID 1224881). Further: on the % scale 0 is the no-effect control and ±100 the full control effect; nearly all actives have a fitted effect of over 40% in size. Summed up: as §3
The nature of test [18]: A CellTox Green Cytotoxicity Assay to monitor cytotoxicity in HEK293 cells - 40 hour (AID 1224871). An outline of the steps: as §3
Test [19] can be described thus: qHTS assay to identify small molecule antagonists of the estrogen related receptor (ERR) signaling pathway from Tox21 library (AID 1224848). Summed up: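 Cells: ERR line, 2,000/well; 6 h preincubation 37 C/5% CO2. Cpd in DMSO via pin tool; 18 h, 37 C. ONE-Glo, 30 min RT, luminescence.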
The nature of test [20]: qHTS assay to identify small molecule agonists of the estrogen related receptor (ERR) signaling pathway from Tox21 library (AID 1224849; calls by dose curve; further: on the % scale 0 is the no-effect control and ±100 the full control effect; nearly all actives have a fitted effect of over 15% in size). The settings on record: ERR reporter cell line, ONE-Glo luciferase, 18 h; at 92.4 µM (top of the series) unless noted. An outline of the steps: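 ERR cells, 6 h pre-incubation 37 C/5% CO2; cpd in DMSO pinned; 18 h 37 C; ONE-Glo added, 30 min RT; luminescence read. Agonist mode, qHTS.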

Take `CC(C)(C)c1ccc(S)cc1`: the Potency entry in test [1], in [3], in [4], in test [5], in test [6] and in [7] was “inactive” throughout. The Potency result in test [8], in test [9], in [11], in test [12], in test [13] and in test [14] was “inactive” each time. Besides, the Potency entry in [15], in [16] and in test [17] was “inactive” each time. For the same molecule, the molecule was called inactive in test [2]. Besides, the max response in test [10] is -0.358%.

Consider `O=C(Cl)c1c(Cl)cccc1Cl`, for which the Potency result in test [1], in test [3], in test [5], in test [6], in test [7] and in [18] was “inactive” in each case. Also, the Potency result in test [8], in test [9], in [11], in [12], in [13] and in [14] was “inactive” throughout. The Potency entry in test [15], in test [16] and in test [17] was “inactive” each time. For the same molecule, in test [2], the call was inactive. Further, the max response in test [10] is -14.9%.

In the case of `Cc1cccc(Oc2ccccc2)c1`, the Potency result in [1], in test [4], in test [6], in test [7], in test [18] and in [9] was “inactive” in each case. The Potency entry in [11], in test [12], in [13], in [16] and in test [17] was “inactive” throughout. The molecule was classed as inactive in test [2]. The Potency is 26.6 µM (active) in test [19], 47.8 µM (active) in [10] and 47.8 µM (active) in [15]. Besides, the activity change, positive = activation in test [20] is -65.1%.

With `Cc1cccc(OCCOc2cccc(C)c2)c1`, the Potency entry in test [1], in test [4], in test [5], in [6], in test [7] and in test [8] was “inactive” each time. Besides, the Potency result in test [9], in [11], in test [13], in test [16] and in test [17] was “inactive” throughout. Also, the molecule was called inactive in [2]. In addition, the activity change, positive = activation in [20] is 10.4%. In test [10], the max response was -15.5%.

Turning to `Nc1cnn([C@@H]2O[C@H](CO)[C@@H](O)[C@H]2O)c(=O)n1`, the Potency result in test [1], in [3], in test [4], in test [5], in test [6] and in test [7] was “inactive” each time. The Potency entry in test [18], in test [8], in test [11], in test [12], in test [13] and in test [14] was “inactive” each time. The Potency entry in test [15], in test [16] and in [17] was “inactive” in each case. In test [2], the molecule was called inactive. For the same molecule, the max response in test [10] was -6.05%.

`CCCC(C)C`: the Potency entry in [1], in test [3], in [4], in test [6], in [7] and in test [18] was “inactive” throughout. For the same molecule, the Potency result in test [11], in test [12], in test [13], in test [14], in [15] and in test [16] was “inactive” each time. Also, in test [17], the Potency result is “inactive”. Further, in test [2], the molecule was classed as inactive.

As for `Cc1nc2ccccc2n1Cc1ccc(Cl)cc1`, the Potency result in test [1], in test [3], in test [4], in [6], in test [7] and in [9] was “inactive” in each case. Besides, the Potency entry in test [11], in [12], in test [13], in test [14], in [15] and in test [16] was “inactive” each time. Further, in test [17], the Potency entry was “inactive”. In test [2], the molecule was called inactive. The Potency in [5] was 1.69 µM (active); in test [8], 3.01 µM (active); in [10], 1.69 µM (active).

For the molecule `CCOC(=O)C1=C(C)NC(C)=C(C(=O)OC)C1c1cccc([N+](=O)[O-])c1` (stereo not drawn), the Potency entry in test [1], in [3], in test [6], in test [18], in test [11] and in test [12] was “inactive” each time. Besides, the Potency result in test [14], in [15] and in test [17] was “inactive” in each case. Besides, the call in test [2] was inactive. The Potency in [16] is 5.35 µM (active).
